PubChem BioAssay AID1159580 (chemical genetic matrix, 2015)
The campaign covered roughly 5,500 compounds. About 2,000 (36%) were called active. About 18% were inconclusive and are not listed. No stated cut-off is given here; in the data, active means normalized growth mostly below about 0.91 (no sharp cut-off); inconclusive means no clear call, values can overlap the other calls; inactive means mostly above about 0.92. The list shows a part of the results.

Assay: chemical genetic growth profiling, strain panel (AID 1159580);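 further: tested at 20 µM; growth read once vehicle control cultures reached saturation at 30 °C; 1 = growth at the plate median or of vehicle wells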
Conditions: growth OD

Measured: normalized growth

CCC[C@@H]1C[C@@H](C(=O)N[C@H]([C@H]2O[C@H](SC)[C@H](O)[C@@H](O)[C@H]2O)[C@H](C)O)N(C)C1
inactive: S. cerevisiae deletion strains, locus YJR066W, strain TOR1, stronger effect = lower value 0.967 | S. cerevisiae deletion strains, locus YJR075W, strain HOC1, stronger effect = lower value 0.993 | S. cerevisiae deletion strains, locus YKL009W, strain mrt4, stronger effect = lower value 0.974 | S. cerevisiae deletion strains, locus YKL068W, stronger effect = lower value 0.991 | S. cerevisiae deletion strains, locus YKL085W, strain MDH1 (second series), stronger effect = lower value 0.984 | S. cerevisiae deletion strains, locus YKL085W, strain MDH1, stronger effect = lower value 0.984 | S. cerevisiae deletion strains, locus YKL160W, strain elf1, stronger effect = lower value 0.964 | S. cerevisiae deletion strains, locus YKL190W, strain CNB1, stronger effect = lower value 1.01 | S. cerevisiae deletion strains, locus YKR001C, strain vps1, stronger effect = lower value 0.996 | S. cerevisiae deletion strains, locus YKR026C, strain gcn3, stronger effect = lower value 0.979 | S. cerevisiae deletion strains, locus YKR091W, strain srl3, stronger effect = lower value 0.987 | S. cerevisiae deletion strains, locus YLL001W, strain dnm1, stronger effect = lower value 0.951 | S. cerevisiae deletion strains, locus YLL026W, stronger effect = lower value 0.962 | S. cerevisiae deletion strains, locus YLL041C, strain sdh2, stronger effect = lower value 0.982 | S. cerevisiae deletion strains, locus YLR027C, strain aat2, stronger effect = lower value 0.97 | S. cerevisiae deletion strains, locus YLR039C, strain RIC1, stronger effect = lower value 0.973 | S. cerevisiae deletion strains, locus YLR058C, strain SHM2, stronger effect = lower value 0.977 | S. cerevisiae deletion strains, locus YLR102C, strain apc9, stronger effect = lower value 0.992 | S. cerevisiae deletion strains, locus YLR113W, strain HOG1, stronger effect = lower value 1.03 | S. cerevisiae deletion strains, locus YLR221C, strain rsa3, stronger effect = lower value 1.03 | S. cerevisiae deletion strains, locus YLR258W, strain gsy2, stronger effect = lower value 1 | S. cerevisiae deletion strains, locus YLR262C, strain YPT6 (second series), stronger effect = lower value 0.965 | S. cerevisiae deletion strains, locus YLR262C, strain YPT6, stronger effect = lower value 1.02 | S. cerevisiae deletion strains, locus YLR268W, strain sec22, stronger effect = lower value 1.01 | S. cerevisiae deletion strains, locus YLR320W, strain mms22, stronger effect = lower value 1.02 | S. cerevisiae deletion strains, locus YLR330W, strain CHS5, stronger effect = lower value 0.986 | S. cerevisiae deletion strains, locus YLR342W, strain FKS1 (second series), stronger effect = lower value 1 | S. cerevisiae deletion strains, locus YLR342W, strain FKS1, stronger effect = lower value 0.966 | S. cerevisiae deletion strains, locus YLR357W, strain rsc2, stronger effect = lower value 1 | S. cerevisiae deletion strains, locus YLR370C, strain arc18, stronger effect = lower value 0.972 | S. cerevisiae deletion strains, locus YLR371W, strain rom2, stronger effect = lower value 0.992 | S. cerevisiae deletion strains, locus YLR384C, strain iki3, stronger effect = lower value 0.97 | S. cerevisiae deletion strains, locus YLR418C, strain cdc73, stronger effect = lower value 0.975 | S. cerevisiae deletion strains, locus YML016C, strain PPZ1, stronger effect = lower value 0.989 | S. cerevisiae deletion strains, locus YML032C, strain rad52, stronger effect = lower value 1 | S. cerevisiae deletion strains, locus YML120C, strain ndi1, stronger effect = lower value 0.95 | S. cerevisiae deletion strains, locus YML124C, strain tub3, stronger effect = lower value 0.998 | S. cerevisiae deletion strains, locus YMR058W, strain fet3, stronger effect = lower value 0.975 | S. cerevisiae deletion strains, locus YMR078C, strain ctf18, stronger effect = lower value 0.986 | S. cerevisiae deletion strains, locus YMR125W, strain sto1, stronger effect = lower value 0.992 | S. cerevisiae deletion strains, locus YMR129W, stronger effect = lower value 0.991 | S. cerevisiae deletion strains, locus YMR205C, strain PFK2, stronger effect = lower value 0.99 | S. cerevisiae deletion strains, locus YMR223W, strain ubp8, stronger effect = lower value 0.962 | S. cerevisiae deletion strains, locus YMR231W, strain pep5, stronger effect = lower value 0.996 | S. cerevisiae deletion strains, locus YMR263W, strain SAP30, stronger effect = lower value 0.996 | S. cerevisiae deletion strains, locus YMR307W, strain GAS1, stronger effect = lower value 1 | S. cerevisiae deletion strains, locus YNL067W, strain RPL9B, stronger effect = lower value 1.01 | S. cerevisiae deletion strains, locus YNL071W, strain lat1, stronger effect = lower value 0.986 | S. cerevisiae deletion strains, locus YNL183C, strain NPR1, stronger effect = lower value 0.968 | S. cerevisiae deletion strains, locus YNL209W, strain ssb2, stronger effect = lower value 0.993 | S. cerevisiae deletion strains, locus YNL233W, strain BNI4, stronger effect = lower value 0.984 | S. cerevisiae deletion strains, locus YNL248C, strain rpa49, stronger effect = lower value 1.02 | S. cerevisiae deletion strains, locus YNL250W, strain rad50, stronger effect = lower value 0.979 | S. cerevisiae deletion strains, locus YNL271C, strain bni1, stronger effect = lower value 0.985 | S. cerevisiae deletion strains, locus YNL298W, strain CLA4, stronger effect = lower value 0.989 | S. cerevisiae deletion strains, locus YNL307C, strain MCK1, stronger effect = lower value 0.993 | S. cerevisiae deletion strains, locus YNL322C, strain KRE1 (second series), stronger effect = lower value 0.987 | S. cerevisiae deletion strains, locus YNL322C, strain KRE1, stronger effect = lower value 0.993 | S. cerevisiae deletion strains, locus YNR049C, strain mso1, stronger effect = lower value 0.977 | S. cerevisiae deletion strains, locus YNR052C, strain pop2, stronger effect = lower value 0.987 | S. cerevisiae deletion strains, locus YOL012C, strain htz1 0.745 | S. cerevisiae deletion strains, locus YOL147C, strain pex11, stronger effect = lower value 0.985 | S. cerevisiae deletion strains, locus YOR001W, strain rrp6, stronger effect = lower value 0.947 | S. cerevisiae deletion strains, locus YOR061W, strain CKA2, stronger effect = lower value 0.998 | S. cerevisiae deletion strains, locus YOR069W, strain VPS5, stronger effect = lower value 0.99 | S. cerevisiae deletion strains, locus YOR070C, strain gyp1, stronger effect = lower value 0.993 | S. cerevisiae deletion strains, locus YOR080W, strain dia2, stronger effect = lower value 0.971 | S. cerevisiae deletion strains, locus YOR083W, strain WHI5, stronger effect = lower value 0.966 | S. cerevisiae deletion strains, locus YOR106W, strain vam3, stronger effect = lower value 0.951 | S. cerevisiae deletion strains, locus YOR136W, strain idh2, stronger effect = lower value 0.984 | S. cerevisiae deletion strains, locus YOR144C, strain elg1, stronger effect = lower value 0.985 | S. cerevisiae deletion strains, locus YOR184W, strain ser1, stronger effect = lower value 0.978 | S. cerevisiae deletion strains, locus YOR231W, strain MKK1, stronger effect = lower value 1.04 | S. cerevisiae deletion strains, locus YOR265W, strain rbl2, stronger effect = lower value 0.983 | S. cerevisiae deletion strains, locus YOR270C, strain vph1, stronger effect = lower value 0.948 | S. cerevisiae deletion strains, locus YOR290C, strain snf2, stronger effect = lower value 1 | S. cerevisiae deletion strains, locus YOR316C, strain cot1, stronger effect = lower value 0.992 | S. cerevisiae deletion strains, locus YPL051W, strain arl3, stronger effect = lower value 1 | S. cerevisiae deletion strains, locus YPL078C, strain atp4, stronger effect = lower value 0.928 | S. cerevisiae deletion strains, locus YPL106C, strain sse1, stronger effect = lower value 0.94 | S. cerevisiae deletion strains, locus YPL240C, strain hsp82, stronger effect = lower value 0.981 | S. cerevisiae deletion strains, locus YPL241C, strain CIN2, stronger effect = lower value 0.998 | S. cerevisiae deletion strains, locus YPL256C, strain CLN2, stronger effect = lower value 1.03 | S. cerevisiae deletion strains, locus YPR119W, strain clb2, stronger effect = lower value 0.997 | S. cerevisiae deletion strains, locus YPR141C, strain kar3, stronger effect = lower value 0.985 | S. cerevisiae deletion strains, locus YPR163C, strain tif3, stronger effect = lower value 0.987 | S. cerevisiae deletion strains, locus YPR167C, strain met16, stronger effect = lower value 0.993 | S. cerevisiae deletion strains, strain wtn01, stronger effect = lower value 0.98 | S. cerevisiae strains, strain wild type, stronger effect = lower value 1.01
